About 64,000 (15%) of roughly 420,000 compounds were called active. Roughly 27% stayed inconclusive and do not appear here. Calls come from the whole dose curve; as a rule, active = well fitted inhibition curve with a large enough effect; inconclusive = small, poorly fitted or top-dose-only effect; inactive = flat fitted curve, though single readings scatter. These entries were drawn from the full list.
Assay: qHTS for Inhibitors of human tyrosyl-DNA phosphodiesterase 1 (TDP1): qHTS in cells in absence of CPT; note: nearly all actives have a fitted effect of over 55% in size
Conditions: DT40 Tdp1-/- hTDP1 cells, no CPT, ATP luminescence, 48 h; activity change, negative = growth inhibition: at 46.2 µM (top of the series)
Outline: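 Compound effects on proliferation are scored in DT40 Tdp1-/-;hTDP1 cells in the absence of CPT. ATP levels (CellTiter-Glo luminescence) are recorded after a ≥48 hr, 37 °C incubation.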
% is set by controls: 0 for no effect and ±100 for the full control effect; potency is the fitted concentration of half-maximal effect.

| Structure (SMILES) | activity change, negative = growth inhibition | Potency |
| --- | --- | --- |
| COC(CNC(=O)Cn1ncc2ccsc2c1=O)OC | -4.15% (inactive) |  |
| CC(C)CC(=O)Nc1cc(C(F)(F)F)ccc1N1CCOCC1 | -14.8% (inactive) |  |
| CCOC(=O)[C@]12CCC=C1N(Cc1cccc3ccccc13)C(=O)[C@H](CC(=O)NCc1cccc(C(F)(F)F)c1)C2 |  | 23.1 µM (active) |
| COC(=O)CSc1nc(C)c2ccc(OC)cc2n1 | -3.51% (inactive) |  |
| O=C(/C=C/[C@H]1O[C@@H](n2ccc(=O)[nH]c2=O)[C@H](O)[C@@H]1O)NCc1ccccn1 | 2.77% (inactive) |  |
| CCOC(=O)C1CCCN(C(=O)C2CCN(c3nnc(-n4cccc4)s3)CC2)C1 (stereo not drawn) | -25.4% (inactive) |  |
| Brc1ccccc1C1Nc2cccc3cccc(c23)N1 | -26.5% (inactive) |  |
| CCOC(=O)Cc1csc(NC(=O)CSc2ccc(Br)cc2)n1 |  | 16.4 µM (active) |
| COc1ccccc1NC(=O)c1sc2nc(C)c(C(=O)Nc3ccc(Cl)cc3)c(-c3ccc(Br)cc3)c2c1N |  | 16.4 µM (active) |
| Cc1cccc(C)c1NC(=O)COC(=O)c1ccccc1O | 13.8% (inactive) |  |
| COC(=O)CSc1snnc1-c1ccc(Cl)c(Cl)c1 | 1.97% (inactive) |  |
| CC(CCO)Nc1nc2c([nH]1)c(=O)n(C)c(=O)n2C (stereo not drawn) | -0.337% (inactive) |  |
| CN(C(=O)CN1C(=O)CCSc2ccc(S(=O)(=O)N3CCCC3)cc21)c1ccccc1 | 22.2% (inactive) |  |
| CCCc1cc(=O)n2[nH]c(NCc3ccc(CC)cc3)nc2n1 | -4.36% (inactive) |  |
| COc1ccc(-n2c(CNC(=O)c3cc(C(F)(F)F)ccc3Cl)nnc2SC)cc1 | -15.9% (inactive) |  |
| COc1ccc(CNS(=O)(=O)c2ccc(-c3cnc(C4CC4)o3)cc2)cc1 |  | 13 µM (active) |
| O=C1[C@@H]2C(c3cccnc3)=NO[C@@H]2C(=O)N1c1ccc(Cl)cc1Cl | -44.3% (inactive) |  |
| CC1CCCN(Cc2c(O)ccc3c(=O)c(Oc4ccc(C(C)(C)C)cc4)c(C(F)(F)F)oc23)C1 (stereo not drawn) | -17.9% (inactive) |  |
| CC(C)(C)c1ccc(C(=O)N2CCN(CCNC(=O)C(=O)Nc3ccc(F)cc3)CC2)cc1 |  | 10.3 µM (active) |
| COc1ccc(Oc2ncc3nc(-c4ccc(F)cc4)c(=O)n(C)c3n2)cc1 | -9.75% (inactive) |  |
| O=C(COC(=O)c1ccc(O)cc1O)NNC(=O)c1cccs1 | -10% (inactive) |  |
| Brc1cccc[n+]1Cc1cccc(C[n+]2ccccc2Br)c1 |  | 20 µM (active) |
| CC(C)C[C@@H]1COc2cc(N3CCC[C@@H]3CO)ccc2S(=O)(=O)N1 | 5.3% (inactive) |  |
| O=C(COc1ccc(Cl)cc1[N+](=O)[O-])N1CCCCC1 | -16.3% (inactive) |  |
| Cc1c(CCO)c(=O)n(-c2ccccc2)n1S(=O)(=O)c1ccc(F)cc1 | -27.5% (inactive) |  |
| O=C(CNC(=O)c1ccc(F)cc1)c1ccccc1 | -19.7% (inactive) |  |
| COc1ccc(C(=O)COC(=O)C(O)c2ccccc2)c(OC)c1 (stereo not drawn) | -7.11% (inactive) |  |
| CC12CN3CC(C)(CN(C1)C3c1ccc(Cl)cc1Cl)C2=O (stereo not drawn) | -1.85% (inactive) |  |

— PubChem BioAssay AID686978 (National Center for Advancing Translational Sciences (NCATS), 2013)
